Experimental data from PubChem BioAssay (Tox21).
Calls of active or inactive are those of the source. Unless noted, the call rests on the fitted dose curve; in most records, active means well fitted curve in the direction sought with a large enough effect in the repeat runs; inconclusive means weak or mixed curves; inactive means no such curve, though single readings can be large; an effect the other way counts as inactive or inconclusive.

Columns and labels:
[1] = qHTS assay for identifying genotoxic compounds that show differential cytotoxicity against isogenic chicken DT40 cell lines with known DNA damage response pathways - Rev3 mutant cell line (AID 743014); further: nearly all actives have a fitted effect of over 55% in size; further: potency means the concentration at half of the fitted maximal effect
[2] = qHTS assay to identify small molecule antagonists of the androgen receptor (AR) signaling pathway - cell viability counter screen (AID 743033; further: nearly all actives have a fitted effect of over 45% in size)
[3] = molecular target: Androgen receptor (Homo sapiens) (UniProt P10275); assay: qHTS assay to identify small molecule antagonists of the androgen receptor (AR) signaling pathway (AID 743035; active means well fitted inhibition curve with a large enough effect in the signal ratio in the repeat runs, not every such curve was filed as active; inconclusive means weak or mixed curves, or effect the other way; inactive means no such curve, though single readings can be large or run the other way; the % refers to the signal ratio)
Chain of Androgen receptor (Homo sapiens) (P10275 whole entry, looked up): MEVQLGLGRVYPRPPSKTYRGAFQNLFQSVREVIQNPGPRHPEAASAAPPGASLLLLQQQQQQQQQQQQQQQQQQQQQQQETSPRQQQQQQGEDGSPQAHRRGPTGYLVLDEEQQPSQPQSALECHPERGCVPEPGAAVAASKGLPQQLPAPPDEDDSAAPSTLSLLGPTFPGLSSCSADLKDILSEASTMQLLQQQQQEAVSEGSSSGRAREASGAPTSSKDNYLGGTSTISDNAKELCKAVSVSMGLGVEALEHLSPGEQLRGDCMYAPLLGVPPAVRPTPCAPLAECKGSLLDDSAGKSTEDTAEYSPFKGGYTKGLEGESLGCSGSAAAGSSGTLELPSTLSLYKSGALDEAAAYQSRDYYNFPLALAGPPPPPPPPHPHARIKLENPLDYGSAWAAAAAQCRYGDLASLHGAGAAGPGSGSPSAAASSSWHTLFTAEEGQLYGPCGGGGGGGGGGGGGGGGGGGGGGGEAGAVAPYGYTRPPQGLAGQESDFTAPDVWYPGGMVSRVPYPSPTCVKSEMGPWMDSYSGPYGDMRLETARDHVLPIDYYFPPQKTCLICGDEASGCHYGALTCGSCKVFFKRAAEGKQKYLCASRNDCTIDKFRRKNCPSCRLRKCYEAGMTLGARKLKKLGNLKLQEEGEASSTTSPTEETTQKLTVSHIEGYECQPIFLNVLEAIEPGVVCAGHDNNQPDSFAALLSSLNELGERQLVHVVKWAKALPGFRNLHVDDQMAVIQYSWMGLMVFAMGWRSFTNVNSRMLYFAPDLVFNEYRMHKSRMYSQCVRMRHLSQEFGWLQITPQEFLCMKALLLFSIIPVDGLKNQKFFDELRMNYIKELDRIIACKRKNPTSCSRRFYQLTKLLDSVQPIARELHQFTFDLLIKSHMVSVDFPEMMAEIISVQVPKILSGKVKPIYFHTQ
In short: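 Fluorescence from a beta-lactamase FRET substrate (LiveBLAzer B/G, 2 h, room temperature) measured inhibition of R1881-stimulated signaling in GeneBLAzer AR-UAS-bla HEK293 cells exposed to compound for 16 h at 37C.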

[4] = molecular target: Androgen receptor (Homo sapiens) (UniProt P10275); assay: qHTS assay to identify small molecule agonists of the androgen receptor (AR) signaling pathway (AID 743036; active means well fitted activation curve with a large enough effect in the signal ratio in the repeat runs, with a control signal flat, not every such curve was filed as active; inconclusive means weak or mixed curves, or effect the other way; inactive means no such curve, though single readings can be large or run the other way; the % refers to the signal ratio)
In short: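 Fluorescence from a beta-lactamase FRET substrate served as read-out in AR-UAS-bla GripTite HEK293 cells. Cells were treated with DMSO-dissolved compounds for 16 h at 37C, then with LiveBLAzer B/G substrate for 2 h at room temperature.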

[5] = molecular target: Androgen receptor (Homo sapiens) (UniProt P10275); assay: qHTS assay to identify small molecule agonists of the androgen receptor (AR) signaling pathway using the MDA cell line (AID 743040; further: nearly all actives have a fitted effect of over 20% in size)
In short: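 Luminescence from ONE-Glo, read after 30 min at room temperature, reflects MMTV-driven luciferase in MDA-kb2 cells (AR- and GR-responsive). Treatment lasted 16 h at 37C, 0% CO2.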

[6] = qHTS assay to identify small molecule antagonists of the androgen receptor (AR) signaling pathway using the MDA cell line - cell viability counter screen (AID 743041; further: nearly all actives have a fitted effect of over 45% in size)
In short: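 Viability counter screen run alongside the AR antagonist reporter: cells seeded 5 h before compound, R1881 added, 16 h incubation at 37C without CO2, fluorescent CellTiter-Fluor signal quantified.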

[7] = molecular target: Androgen receptor (Homo sapiens) (UniProt P10275); assay: qHTS assay to identify small molecule antagonists of the androgen receptor (AR) signaling pathway using the MDA cell line (AID 743042; further: nearly all actives have a fitted effect of over 55% in size)
In short: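 MDA-kb2 cells (human breast carcinoma, stably carrying an MMTV-luciferase reporter responsive to AR and GR) were plated at 3,000 cells/well and preincubated 5 hr at 37C, then given compound plus R1881 agonist for 16 h. ONE-Glo luminescence was read.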

[8] = qHTS assay to identify small molecule antagonists of the thyroid receptor (TR) signaling pathway - cell viability counter screen (AID 743064); further: nearly all actives have a fitted effect of over 50% in size; further: potency means the concentration at half of the fitted maximal effect
In short: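 Fluorescence from CellTiter-Fluor, added after 23.5 h exposure at 37 °C, reported viability of GH3.TRE-Luc cells co-treated with compound and 1 nM T3. Measured in the same wells as the luciferase TR readout.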

[9] = tested on: thyroid hormone receptor (rat, GH3 cells); assay: qHTS assay to identify small molecule agonists of the thyroid receptor (TR) signaling pathway (AID 743066; calls by dose curve)
[10] = qHTS assay to identify small molecule antagonists of the estrogen receptor alpha (ER-alpha) signaling pathway - cell viability counter screen (AID 743074; calls by dose curve;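 further: HEK293 cells carrying ER-alpha-UAS-bla reporter stimulated with 17beta-estradiol; nearly all actives have a fitted effect of over 45% in size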; further: potency means the concentration at half of the fitted maximal effect)
[11] = molecular target: Estrogen receptor (Homo sapiens) (UniProt P03372); assay: qHTS assay to identify small molecule agonists of the estrogen receptor alpha (ER-alpha) signaling pathway (AID 743075; calls by dose curve;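 further: HEK293 GripTite cells with ER-alpha and UAS-driven beta-lactamase reporter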)
Chain of Estrogen receptor (Homo sapiens) (P03372 whole entry, looked up): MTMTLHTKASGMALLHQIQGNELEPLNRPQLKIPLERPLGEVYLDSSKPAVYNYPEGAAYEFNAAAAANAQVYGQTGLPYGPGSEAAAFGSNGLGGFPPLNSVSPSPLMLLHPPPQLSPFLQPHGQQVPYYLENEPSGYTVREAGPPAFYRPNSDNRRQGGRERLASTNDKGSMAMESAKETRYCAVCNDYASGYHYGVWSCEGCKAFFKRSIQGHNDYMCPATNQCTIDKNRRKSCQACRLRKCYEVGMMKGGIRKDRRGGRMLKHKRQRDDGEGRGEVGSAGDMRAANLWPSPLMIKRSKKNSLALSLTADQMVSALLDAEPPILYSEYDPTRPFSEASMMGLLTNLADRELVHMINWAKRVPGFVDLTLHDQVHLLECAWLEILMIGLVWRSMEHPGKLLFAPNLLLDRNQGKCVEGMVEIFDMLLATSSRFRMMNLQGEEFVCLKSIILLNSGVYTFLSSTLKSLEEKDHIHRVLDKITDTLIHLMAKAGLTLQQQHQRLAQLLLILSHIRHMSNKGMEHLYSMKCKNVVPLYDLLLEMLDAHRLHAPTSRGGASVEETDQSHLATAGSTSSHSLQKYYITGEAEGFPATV

[12] = molecular target: Estrogen receptor (Homo sapiens) (UniProt P03372); assay: qHTS assay to identify small molecule agonists of the estrogen receptor alpha (ER-alpha) signaling pathway using the BG1 cell line (AID 743079); further: nearly all actives have a fitted effect of over 20% in size; further: potency means the concentration at half of the fitted maximal effect
[13] = qHTS assay to identify small molecule antagonists of the estrogen receptor alpha (ER-alpha) signaling pathway using the BG1 cell line (AID 743080; calls by dose curve;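 further: BG1 cells stimulated with 17beta-estradiol alongside compound; series mostly up to about 70 µM; nearly all actives have a fitted effect of over 25% in size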)
In short: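 Seeding, 24 h rest, compound transfer from DMSO, 17beta-estradiol addition, 21.5 h incubation, CellTiter-Fluor (30 min, 37 C), then ONE-Glo (30 min, room temperature): this sequence was run on BG1-Luc-4E2 reporter cells.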

[14] = qHTS assay to identify small molecule antagonists of the estrogen receptor alpha (ER-alpha) signaling pathway using the BG1 cell line - cell viability counter screen (AID 743081);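 further: compound given together with 17beta-estradiol as the ER stimulus; nearly all actives have a fitted effect of over 45% in size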; further: potency means the concentration at half of the fitted maximal effect
Aromatase (Homo sapiens) = Aromatase (Homo sapiens) (UniProt P11511); assay: qHTS assay to identify aromatase inhibitors (AID 743083); further: series mostly up to about 70 µM; nearly all actives have a fitted effect of over 55% in size
Chain of Aromatase (Homo sapiens) (P11511 whole entry, looked up): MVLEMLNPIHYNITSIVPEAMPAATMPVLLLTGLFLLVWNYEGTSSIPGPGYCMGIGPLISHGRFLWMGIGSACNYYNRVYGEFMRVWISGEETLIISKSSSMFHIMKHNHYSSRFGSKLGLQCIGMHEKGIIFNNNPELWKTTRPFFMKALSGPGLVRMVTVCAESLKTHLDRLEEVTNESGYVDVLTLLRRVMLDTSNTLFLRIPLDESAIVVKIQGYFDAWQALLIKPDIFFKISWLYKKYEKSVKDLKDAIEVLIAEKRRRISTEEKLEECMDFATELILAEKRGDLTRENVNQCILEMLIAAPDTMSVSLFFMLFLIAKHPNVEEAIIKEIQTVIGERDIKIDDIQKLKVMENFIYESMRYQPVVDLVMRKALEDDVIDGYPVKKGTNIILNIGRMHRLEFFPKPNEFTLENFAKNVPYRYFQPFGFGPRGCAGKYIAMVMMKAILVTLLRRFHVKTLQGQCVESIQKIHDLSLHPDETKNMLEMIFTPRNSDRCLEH

[15] = qHTS assay for identifying genotoxic compounds that show differential cytotoxicity against isogenic chicken DT40 cell lines with known DNA damage response pathways - wild type cell line (AID 743012); further: nearly all actives have a fitted effect of over 60% in size; further: potency means the concentration at half of the fitted maximal effect
In short: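 Wild type DT40, 300 cells/well, ~0.5 h settle at 37 C/5% CO2; compounds in DMSO added by pintool; 40 h at 37 C/5% CO2; CellTiter-Glo, 30 min RT; luminescence.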

[16] = qHTS assay for identifying genotoxic compounds that show differential cytotoxicity against isogenic chicken DT40 cell lines with known DNA damage response pathways - Rad54/Ku70 mutant cell line (AID 743015); further: nearly all actives have a fitted effect of over 60% in size; further: potency means the concentration at half of the fitted maximal effect
[17] = molecular target: Estrogen receptor (Homo sapiens) (UniProt P03372); assay: qHTS assay to identify small molecule antagonists of the estrogen receptor alpha (ER-alpha) signaling pathway (AID 743069; active means well fitted curve in the direction sought with a large enough effect in the signal ratio in the repeat runs, not every such curve was filed as active; inconclusive means weak or mixed curves, or effect the other way; inactive means no such curve, though single readings can be large or run the other way; the % refers to the signal ratio; further: potency means the concentration at half of the fitted maximal effect)
In short: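 Estradiol-stimulated ER-alpha-UAS-bla HEK293 cells, 18 hr compound exposure at 37C. LiveBLAzer B/G substrate, 2 hr RT, fluorescence read.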

[18] = qHTS assay to identify small molecule antagonists of the thyroid receptor (TR) signaling pathway (AID 743065); further: nearly all actives have a fitted effect of over 55% in size; further: potency means the concentration at half of the fitted maximal effect
In short: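 GH3.TRE-Luc rat pituitary cells carrying two TR response elements driving luciferase were plated for 4 h, given compound plus 1 nM T3 (final), and incubated 23.5 h at 37 C. ONE-Glo luminescence measured reporter inhibition; CellTiter-Fluor fluorescence tracked cytotoxicity.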

Measured: Potency

O=C1CCN(c2ccccc2)N1
active: [1] 68.8 µM
inactive: [2] | [3] | [4] | [5] | [6] | [7] | [8] | [9] | [10] | [11] | [12] | [13] | [14] | Aromatase (Homo sapiens)

Cc1c(-c2ccccc2)oc2c(C(=O)OCCN3CCCCC3)cccc2c1=O
inactive: [15] | [1] | [16] | [2] | [6] | [8] | [9] | [17] | [10] | [11] | [12] | [13] | [14]

CC(C)CC(=O)OCc1ccccc1
inactive: [15] | [2] | [6] | [8] | [18] | [9] | [10] | [11] | [12] | [13] | [14] | Aromatase (Homo sapiens)

CCCCNC(=S)NCCCC
inactive: [6] | [8] | [18] | [9] | [10] | [11] | [12] | [13] | [14] | Aromatase (Homo sapiens)
active: [15] 48.6 µM | [1] 34.4 µM | [16] 24.3 µM

COC(=O)c1ccc2cc(C(=O)OC)ccc2c1
inactive: [1] | [16] | [2] | [6] | [8] | [18] | [9] | [17] | [10] | [11] | [12] | [13] | [14] | Aromatase (Homo sapiens)

CCOC(=O)c1ccccc1O
inactive: [1] | [16] | [2] | [6] | [8] | [18] | [9] | [10] | [14] | Aromatase (Homo sapiens)

Cc1c(N)cccc1N
active: [16] 14 µM
inactive: [2] | [6] | [8] | [18] | [9] | [10] | [14]

CNCCC(Oc1ccccc1OC)c1ccccc1 (stereo unspecified)
inactive: [1] | [16] | [2] | [6] | [9] | [17] | [10] | [11] | [12] | [13] | [14] | Aromatase (Homo sapiens)
active: [15] 26.6 µM

CCCOCCC
inactive: [15] | [1] | [16] | [2] | [6] | [8] | [10] | [11] | [12] | [13] | [14] | Aromatase (Homo sapiens)

C[C@@H]1CN(c2c(F)c(N)c3c(=O)c(C(=O)O)cn(C4CC4)c3c2F)C[C@H](C)N1
inactive: [15] | [1] | [16] | [2] | [6] | [8] | [17] | [10] | [11] | [12] | [13] | [14] | Aromatase (Homo sapiens)

O=C(CC(=O)C(F)(F)F)c1ccccc1
inactive: [15] | [2] | [6] | [9] | [10] | [11] | Aromatase (Homo sapiens)
active: [17] 28 µM [inconclusive] | [12] 19.6 µM

NC1=NCC2c3ccccc3Cc3ccccc3N12 (stereo unspecified)
active: [15] 21.1 µM | [1] 26.6 µM
inactive: [6] | [8] | [9] | [10] | [14] | Aromatase (Homo sapiens)

CCCCNCCCC
inactive: [15] | [1] | [16] | [2] | [6] | [8] | [9] | [10] | [14] | Aromatase (Homo sapiens)

CC(C)=CCC[C@](C)(O)[C@@H]1CC=C(C)CC1
inactive: [1] | [16] | [2] | [6] | [8] | [18] | [9] | [14] | Aromatase (Homo sapiens)

O=c1[nH]cnc2c1ncn2[C@@H]1O[C@H](CO)[C@@H](O)[C@H]1O
inactive: [1] | [16] | [2] | [6] | [8] | [9] | [10] | [14] | Aromatase (Homo sapiens)

O=[N+]([O-])c1nccn1CO[C@@H](CO)[C@H](O)CO
inactive: [1] | [16] | [2] | [6] | [8] | [18] | [9] | [14] | Aromatase (Homo sapiens)

Cc1cc(NS(=O)(=O)c2ccc(N)cc2)nc(C)n1
inactive: [1] | [2] | [6] | [8] | [18] | [9] | [17] | [10] | [11] | [12] | [13] | [14] | Aromatase (Homo sapiens)

CCCCN1C[C@H](O)[C@@H](O)[C@H](O)[C@H]1CO
inactive: [1] | [16] | [2] | [6] | [18] | [9] | [17] | [10] | [11] | [12] | [13] | Aromatase (Homo sapiens)

c1ccc(CN(CC2=NCCN2)c2ccccc2)cc1
active: [15] 29.8 µM | [8] 26.6 µM | [18] 23.7 µM
inactive: [2] | [6] | [9] | [10] | [11] | [12] | [13] | [14] | Aromatase (Homo sapiens)

OCCN(CCO)CCN(CCO)CCO
inactive: [16] | [2] | [3] | [5] | [6] | [7] | [8] | [18] | [9] | [17] | [10] | [11] | [13] | [14] | Aromatase (Homo sapiens)

CCN(CC)CCOc1ccc(Cc2ccccc2)cc1
active: [15] 0.473 µM | [1] 0.188 µM | [16] 0.376 µM | [8] 11.9 µM | [10] 26.8 µM | [14] 29.8 µM
inactive: [2] | Aromatase (Homo sapiens)

CN(C)CCOc1ccccc1Cc1ccccc1
inactive: [1] | [2] | [6] | [9] | [10] | Aromatase (Homo sapiens)
active: [14] 2.37 µM

CCN(O)CC
inactive: [1] | [16] | [2] | [6] | [8] | [9] | [10] | [14] | Aromatase (Homo sapiens)

CCOC(=O)COc1ccc2c(c1)CC(NCC(O)c1cccc(Cl)c1)CC2 (stereo unspecified)
inactive: [6] | [11] | [12] | [14]
active: [15] 54.9 µM | [1] 54.9 µM | [16] 54.9 µM | [8] 27.5 µM | [18] 48.9 µM

O=CCCc1ccccc1
inactive: [15] | [16] | [2] | [6] | [8] | [9] | [14] | Aromatase (Homo sapiens)

Nc1ccc2ccccc2c1S(=O)(=O)O
inactive: [1] | [16] | [2] | [6] | [8] | [9] | [10] | [14]

O=C(C(Cl)Cl)N1CCOC12CCCCC2
inactive: [2] | [17] | [10] | [11] | [12] | [13] | [14] | Aromatase (Homo sapiens)
active: [1] 6.86 µM

C=CCCC=C
inactive: [15] | [1] | [16] | [2] | [6] | [8] | [9] | [17] | [10] | [11] | [12] | [13] | [14] | Aromatase (Homo sapiens)

CN(C)C(=O)NC1(c2ccccc2)CCN(CCC[C@]2(c3ccc(Cl)c(Cl)c3)CCCN(C(=O)c3ccccc3)C2)CC1
active: [1] 14.6 µM | [16] 9.2 µM | [8] 5.17 µM
inactive: [6] | [17] | [10] | [11] | [12] | [13] | Aromatase (Homo sapiens)

CN1CCN(C2=Nc3ccccc3Oc3ccc(Cl)cc32)CC1
inactive: [2] | [6] | [9] | [17] | [10] | [11] | [12] | [13] | [14] | Aromatase (Homo sapiens)
